From PubChem BioAssay
Compounds with a hit are over-represented: about 10% of the library has one in this group of screens.
JMJD2A Tudor: JMJD2A Tudor domain (human) inhibition; actives 4.4% (n = 390,000); O75164; Potency, µM (doses to about 114 µM), for inactives: at the highest dose activity change, negative = inhibition, hits mostly inhibitors; AlphaScreen JMJD2A-Tudor / H3K4me3 peptide binding; further: potency means the concentration at half of the fitted maximal effect; on the % scale 0 is the no-effect control and ±100 the full control effect; nearly all actives have a fitted effect of over 50% in size
G9a inh: G9a (human) methyltransferase inhibition; Q96KQ7; G9a H3K9 monomethylation, AlphaScreen, 2 h; Potency, µM (highest dose often 102 µM), without a hit: top-dose activity, negative = inhibition, hits mostly inhibitors; actives 8.8% (n = 350,000); further: potency means the concentration at half of the fitted maximal effect; on the % scale 0 is the no-effect control and ±100 the full control effect; nearly all actives have a fitted effect of over 75% in size
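G9a (20 nM) was preincubated 15 min with compound, then reacted 2 h at room temperature with 500 nM biotin-H3K9 peptide and 20 µM SAM. Monomethyl-H3K9 detected by AlphaScreen using anti-H3K9me1 antibody.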
Six1-Eya2 blk: inhibitors of human Six1/Eya2 interaction; Q15475+O00167; AlphaScreen GST-Six1/His-Eya2 binding, biochemical; active compounds read low; activity change, % (no concentration beside the values); actives 0.56% (n = 360,000); AID 651725; in the data active means activity change below about -65%; inconclusive means mostly about -30% to -63%; further: on the % scale 0 is the no-effect control and ±100 the full control effect
Target sequence (O00167 whole entry, looked up): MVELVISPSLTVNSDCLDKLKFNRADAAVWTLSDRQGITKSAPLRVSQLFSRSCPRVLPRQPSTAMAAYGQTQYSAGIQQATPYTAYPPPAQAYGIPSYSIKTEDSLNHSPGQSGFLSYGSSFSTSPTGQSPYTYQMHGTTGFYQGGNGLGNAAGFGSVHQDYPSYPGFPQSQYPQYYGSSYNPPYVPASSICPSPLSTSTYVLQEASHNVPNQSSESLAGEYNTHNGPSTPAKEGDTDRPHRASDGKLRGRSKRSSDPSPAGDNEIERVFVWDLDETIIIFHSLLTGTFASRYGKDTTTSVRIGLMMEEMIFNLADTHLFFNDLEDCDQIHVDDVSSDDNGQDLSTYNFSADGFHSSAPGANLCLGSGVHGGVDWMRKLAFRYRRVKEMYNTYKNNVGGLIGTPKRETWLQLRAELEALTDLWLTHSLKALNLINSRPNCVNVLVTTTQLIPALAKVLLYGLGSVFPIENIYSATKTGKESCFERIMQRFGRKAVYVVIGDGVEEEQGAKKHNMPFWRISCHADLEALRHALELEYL
Target sequence (Q15475 whole entry, looked up): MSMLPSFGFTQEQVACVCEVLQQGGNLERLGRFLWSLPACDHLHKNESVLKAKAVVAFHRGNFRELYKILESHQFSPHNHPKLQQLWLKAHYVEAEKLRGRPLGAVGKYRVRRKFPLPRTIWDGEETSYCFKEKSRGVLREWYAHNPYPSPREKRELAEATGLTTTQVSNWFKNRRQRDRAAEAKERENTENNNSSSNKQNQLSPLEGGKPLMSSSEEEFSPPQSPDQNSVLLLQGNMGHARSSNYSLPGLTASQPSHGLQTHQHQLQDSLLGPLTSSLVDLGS
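AlphaScreen luminescence read after one hour at 37 °C in darkness. Pin-transferred compounds met GST-Six1 and His-Eya2 protein (5X stock 250 nM/500 nM) plus glutathione donor and Ni-chelate acceptor beads (5X, 50 ug/mL).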
BAZ2B inh: inhibitors of human BAZ2B bromodomain; Q9UIF8; AlphaScreen BAZ2B-H3K14Ac peptide displacement; Potency, µM (top dose mostly 114 µM), for inactives: at the top dose activity change, negative = inhibition, hits mostly inhibitors; actives 4.4% (n = 360,000); further: potency means the concentration at half of the fitted maximal effect; on the % scale 0 is the no-effect control and ±100 the full control effect; nearly all actives have a fitted effect of over 60% in size
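Complex of BAZ2B and biotin-H3K14Ac (50 nM apiece) forms over 30 min at RT, then faces library compounds up to 110 uM for another 30 min; AlphaScreen beads added, 20 min dark incubation, luminescence read.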
HP1b binding inh: blocks HP1-beta chromodomain binding to methylated histone tails; P83916; AlphaScreen HP1-beta / biotin-H3K9me3 peptide binding; Potency, µM (doses to about 114 µM), for inactives: top-dose activity change, negative = inhibition, usual class: inhibitors; actives 0.56% (n = 390,000); further: potency means the concentration at half of the fitted maximal effect; nearly all actives have a fitted effect of over 70% in size
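Compound inhibition of the preformed complex between 50 nM HP1-beta and 50 nM biotinylated H3K9me3 peptide was read by AlphaScreen. Buffer was PBS pH 7.4 with 0.01% Tween-20. Incubations ran 30 min at room temperature, with 10 ug/mL donor/acceptor beads.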
CtBP-E1A inh: CtBP/E1A binding inhibition | AlphaScreen GST-E1A/His-CtBP binding, 1536-well; active compounds read low | activity change, % (test concentration not listed) | actives 0.49% (n = 340,000) | AID 651724; in the data active means activity change below about -65%; inconclusive means mostly about -30% to -63%; further: on the % scale 0 is the no-effect control and ±100 the full control effect
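Protein mix (5X: 125 nM each GST-E1A, His-CtBP) was incubated with pinned compound 2 h at 37 deg C in dark, in 50 mM Tris pH 8.0 buffer with 300 mM NaCl. Glutathione donor and nickel acceptor beads followed; AlphaScreen signal read after 1 h.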
The depositor's hits bear a star; u = inconclusive; x = no result shown; [ ] = dose if it differs, or a comment. Unless noted, the call rests on the fitted dose curve; in most records, active means well fitted inhibition curve with a large enough effect; inconclusive means small, poorly fitted or top-dose-only effect; inactive means no such curve, though single readings can be large or run the other way.

SMILES	JMJD2A Tudor	G9a inh	Six1-Eya2 blk	BAZ2B inh	HP1b binding inh	CtBP-E1A inh
C=CCn1c(N)cc(=O)nc1SCC(=O)Nc1ccc(C(=O)OCC)cc1	-13%	6%	-7	8%	-1%	-6
CCc1nc(SCC(=O)Nc2ccccc2Cl)n[nH]1	-13%	3%	5	-10%	10%	-2
Cc1cc(NS(=O)(=O)c2ccc(Nc3nc(-c4ccc(O)cc4)cs3)cc2)no1	u	50µM*	u	u	-20%	u
COc1ccc(-n2c(COc3cccc(C)c3)n[nH]c2=S)cc1	u	17%[0.501 µM]	2	-2%	18%	1
CCC1CN(C(=O)N2CCC(C(=O)NCCc3ccc(Cl)cc3)CC2)c2ccccc2O1 (stereo unspecified)	-10%	-6%[59 µM]	x	-16%	33%	x
CC(C)OC(=O)CN1CCN(S(=O)(=O)c2cc(Cl)ccc2Cl)CC1	-19%	-26%[12.7 µM]	6	14%	14%	-3
O=C(NCc1ccccc1)[C@]1(C(F)(F)F)C[C@H](CCCO)CCCO1	-8%	x	x	x	21%	x
Cc1nc(S(=O)(=O)c2ccc(Cl)cc2)c(NCc2ccccc2)o1	1%	45µM*	-12	-6%	45%	7
CCCNC(=O)C(NS(=O)(=O)c1ccc2c(c1)c(=O)n(C)c(=O)n2C)c1ccccc1 (stereo unspecified)	-13%	40µM*	0	-2%	37%	-2
CN1CCN(C2=Cc3ccccc3Sc3cc(F)c(Cl)cc32)CC1	50µM*	18µM*	-27	35µM*	-6%	-29
COc1ccccc1N1CCN(C(=O)CSc2nc(-c3ccc(C(C)C)cc3)no2)CC1	-21%	u	x	-11%	27%	x
Cc1occc1C(=O)Nc1sc2c(c1C(N)=O)CCCCC2	-29%	13µM*	-7	-37%	-3%	-14
CCOc1ccc(N2CC(NC(=O)c3ccc4c(c3)OCO4)CC2=O)cc1 (stereo unspecified)	-9%	-3%[59 µM]	x	2%	28%	x
CC(C)(C)c1cc(-c2csc(Nc3ccccc3)[n+]2Cc2ccc(C(=O)O)cc2)cc(C(C)(C)C)c1O	40µM*	40µM*	-15	40µM*	45µM*	-12
CCOC(=O)c1ccc2ncc(C(=O)OCC)c(Nc3ccc(N4CCOCC4)cc3)c2c1	40µM*	u	-17	14µM*	u	-24
CC(=O)C1=C(C)NC(SCc2cccc([N+](=O)[O-])c2)=C(C#N)C1c1ccco1 (stereo unspecified)	u	x	-15	40µM*	-13%	-26
CCOC(=O)c1c(NC(=O)C2C3C=CC(C3)C2(C)C(=O)O)sc2c1CCCC2 (stereo unspecified)	-34%	-15%[59 µM]	-2	56µM*	4%	-3
CCCCCOP(=O)(OCCCCC)C1(NS(=O)(=O)c2ccccc2)C=CC(=O)c2ccccc21 (stereo unspecified)	-29%	8.9µM*	-1	-2%	u	-1
COc1ccccc1-c1csc(Nc2ccc(Oc3ccccc3)cc2)n1	x	x	-8	x	x	-3
CCCNC(=O)Cn1c(=O)/c(=C/c2ccc(-c3cccc([N+](=O)[O-])c3)o2)s/c1=C\C(=O)C(C)(C)C	-19%	x	-2	x	7%	-2
COc1cc(C2/C(=C(\O)c3ccc4c(c3)OCCO4)C(=O)C(=O)N2c2nnc(C)s2)cc(OC)c1OC (stereo unspecified)	-11%	-24%	4	-16%[57.1 µM]	27%	4
COc1cccc(CNC(=O)c2c(C)oc3nc(C)nc(N4CCOCC4)c23)c1	-4%	-1%[59 µM]	x	10%[57.1 µM]	31%	x
O=c1c2ccccc2c2ccccc2c(=O)n1-c1ccccc1	-4%	50µM*	0	-25%	7%	3
CCOc1ccc(Nc2nc(Cc3nnc(SCC(=O)NCC4CCCO4)n3C)cs2)cc1 (stereo unspecified)	u	-22%[59 µM]	-15	u	-8%	-7
CC(=O)c1ccc2c3c(cccc13)C(=O)N(c1c(C)nn(C)c1C)C2=O	-14%	10µM*	5	-25%	-1%	5
SMILES	JMJD2A Tudor	G9a inh	Six1-Eya2 blk	BAZ2B inh	HP1b binding inh	CtBP-E1A inh
Cc1cc(C)c(C(=O)COC(=O)c2ccc([N+](=O)[O-])o2)cc1C	-22%[11.4 µM]	u	-1	x	-19%	x
Cc1ccc([N+](=O)[O-])c(-c2n[nH]c(=S)n2-c2cccc(Cl)c2)c1	u	2µM*	-9	-39%	7%	3
O=C(O)C1CC=CCC1C(=O)N1CCc2ccccc21 (stereo unspecified)	u	13µM*	-4	u	-16%	4
Cc1nc(NC(=O)CCl)sc1C(=O)N(C)C	-3%	u	3	2%	40%	x
Cc1ccccc1Cn1cc(CCC(=O)NC(C)c2ccccc2)c2ccccc21 (stereo unspecified)	-17%	-4%[59 µM]	x	-1%	45%	x
O=C(CC1N=C2c3ccccc3N=C(SCC(=O)Nc3cccc(C(F)(F)F)c3)N2C1=O)NCc1cccs1 (stereo unspecified)	-16%	2%[59 µM]	x	-2%	27%	x
Cc1ccc(NS(=O)(=O)N2CCOCC2)c(C)c1	4%	-3%	2	-1%	31%	8
COc1cc(OC)c(NC(=O)COCc2cc(-c3cccs3)on2)cc1Cl	-14%	-8%[59 µM]	x	4%	10%	x
COc1ccc(N2CCN(CCNC(=O)Nc3ccc(Cl)cc3)CC2)cc1	-7%	8.9µM*	-6	-1%	-2%	-12
COCCN(C(=O)C(=O)NC1CCCC1)C(C(=O)NC1CCCC1)c1ccccc1F (stereo unspecified)	-3%	0%	0	-6%	88%	x
O=C(CSc1nc2c([nH]c3ccccc32)c(=O)n1-c1ccc(F)cc1)N1CCCCCC1	-12%	9%[59 µM]	x	-1%	5%[57 µM]	x
COc1cccc2cc(C(=O)C3=C(O)C(=O)N(Cc4ccco4)C3c3cccnc3)oc12 (stereo unspecified)	79µM*	u	0	-6%	10%	2
CC(C)C(=O)OCc1cn(-c2ccc(Cl)c(Cl)c2)nn1	22µM*	26%	5	66%	-4%	2
COc1ccc(CCn2c(C)ccc2C)cc1OC	x	-6%[59 µM]	x	-8%	x	x
CCCC(C)NC(=O)c1c2c(nc3ccccc13)CCC2 (stereo unspecified)	-32%	-43%	0	50µM*	10%	-5
Cc1ccc2nc(NNC(=O)c3ccc(S(=O)(=O)N4CCc5ccccc5C4)cc3)sc2c1	u	-3%	-10	4.5µM*	33%	-9
Cc1ccc(C(=O)C2=C(O)C(=O)N(Cc3cccnc3)C2c2ccc(N(C)C)cc2)o1 (stereo unspecified)	-30%	35µM*	-8	-33%	7%	3
C=CCn1c(-c2ccc(C)cc2)nc2ccccc21	5%	21%	-5	-4%	34%	-9
C/C=C/c1ccc2c(c1)O[C@@H](CN(C)C(=O)c1ccc(F)cc1)[C@@H](C)CN([C@H](C)CO)S2(=O)=O	x	x	0	x	x	3
NNS(=O)(=O)c1ccc2c(c1)Cc1cc(S(=O)(=O)NN)ccc1-2	-13%	7.9µM*	-19	-7%	11%	u
CCCN1C(=O)/C(=C/C=C2\N(CC)c3ccccc3C2(C)C)SC1=S	11µM*	u	-21	1.8µM*	10µM*	-3
O=C(Nc1nc(-c2ccccn2)cs1)c1ccc([N+](=O)[O-])o1	22µM*	6.3µM*	-73*	20µM*	u	-92*
CN(C)CCCN(C(=O)c1ccc(S(=O)(=O)N2CCOCC2)cc1)c1nc2ccc(F)cc2s1	-24%	x	-22	-10%	4%	-1
